Experimental data: PubChem BioAssay (EPA / NIEHS)
Values joined by “and” are separate entries in the source; they are usually repeats but may differ in a detail not shown here. Identical values can stand only once. Records with an inconclusive call do not appear. Active and inactive are the calls of the source. Rule for the calls, unless noted: active = hit-call score of the fitted dose curve at least 0.9, where 1 is the maximum; inconclusive = response in the unintended direction; inactive = score below 0.9.

How the values were obtained:
[1] = test system: Thyroperoxidase (TPO), gene 54314; assay: CCTE_Simmons_AUR_rTPO: CCTE's Amplex UltraRed Assay for Thyroperoxidase (TPO) Inhibition, Simmons Lab (AID 2283662);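 for AC50: potency for loss of signal meaning inhibition of peroxidase activity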
In short: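 Rat thyroid microsomes (5 ug protein) with 25 uM Amplex UltraRed and 300 uM H2O2 in 200 mM phosphate buffer, 30 min at 37C in dark; fluorescence 544/590 nm. Eight concentrations, 5 nM–87.5 uM final, 0.5% DMSO, triplicate biological replicates.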

[2] = CCTE_Simmons_CellTiterGLO_HEK293T: Viability Assessment in CCTE's Assays for Thyroperoxidase (TPO) Inhibition, Simmons Lab (AID 2283665);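 for AC50: cells exposed to compound for 24 h before readout; actives reduce ATP signal below DMSO vehicle meaning cytotoxicity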
In short: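 HEK293T cells in DMEM with 1% FBS, dosed 24 h at 37C with 8 concentrations, 5 nM–87.5 uM final, 0.5% DMSO. ATP measured by CellTiter Glo luminescence; loss of signal vs DMSO, three biological replicates.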

[3] = Tanguay_ZF_120hpf_PFIN_legacy: (Legacy) Oregon State University Tanguay Lab 120 Hour Post-fertilization zebrafish Assay for Pectoral Fin Malformation (AID 2283648);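 note: each larva judged yes or no for fin defect by brightfield with dead larvae skipped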
In short: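 5D WT zebrafish; pronase dechorionation 4 hpf; 1 embryo/well at 6 hpf; static exposure to 120 hpf, 28C, sealed, foil-covered; final DMSO 0.64% v/v; 5 uM trimethyltin chloride positive control; fin defect scored yes/no.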

[4] = Tanguay_ZF_120hpf_CFIN_legacy: (Legacy) Oregon State University Tanguay Lab 120 Hour Post-fertilization zebrafish Assay for Caudal Fin Malformation (AID 2283649)
In short: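 Dechorionated 5D wild-type zebrafish, static exposure 6–120 hpf, 28C, sealed and dark, 0.64% v/v DMSO final. Binary fin-malformation call at 120 hpf, brightfield; gain of signal vs DMSO baseline.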

[5] = Tanguay_ZF_120hpf_PIG_legacy: (Legacy) Oregon State University Tanguay Lab 120 Hour Post-fertilization zebrafish Assay for Pigmentation Malformation (AID 2283650)
In short: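 Pronase dechorionation at 4 hpf; embryos plated at 6 hpf, one per well; static exposure, sealed and foil-covered, 28C, to 120 hpf; pigmentation read by brightfield, binary; DMSO 0.64% baseline, 5uM trimethyltin chloride positive control.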

[6] = Tanguay_ZF_120hpf_CIRC_legacy: (Legacy) Oregon State University Tanguay Lab 120 Hour Post-fertilization zebrafish Assay for Circulatory Malformation (AID 2283651)
In short: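 Dechorionated wild-type 5D zebrafish embryos, one per well, statically exposed from 6 to 120 hpf at 28C with 0.64% DMSO; circulatory malformation scored present/absent by brightfield microscopy at 120 hpf, dead embryos excluded.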

[7] = Tanguay_ZF_120hpf_SWIM_legacy: (Legacy) Oregon State University Tanguay Lab 120 Hour Post-fertilization zebrafish Assay for Swim Bladder Malformation (AID 2283654);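 note: swim bladder malformation in each larva scored yes or no under brightfield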
In short: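 Embryos lacking chorions were exposed individually and statically to test chemical from 6 to 120 hpf at 28C, with 0.64% DMSO as vehicle. At 120 hpf, swim bladder malformation was recorded as present or absent by brightfield microscopy.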

[8] = Tanguay_ZF_120hpf_TRUN_legacy: (Legacy) Oregon State University Tanguay Lab 120 Hour Post-fertilization zebrafish Assay for Truncated Body (AID 2283655)
In short: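 Whole-embryo zebrafish screen: dechorionated 5D embryos, static exposure 6–120 hpf, 28C, sealed foil-covered plates, 0.64% DMSO. Binary truncation call; gain of signal versus DMSO baseline.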

[9] = Tanguay_ZF_120hpf_ActivityScore_legacy: (Legacy) Oregon State University Tanguay Lab 120 Hour Post-fertilization zebrafish Assay Score for Activity (AID 2283742);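 for AC50: dechorionated Tropical 5D wild-type zebrafish embryos held singly per well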
In short: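 Embryos are staged, enzymatically dechorionated at 4 hpf, placed individually at 6 hpf, then held in test chemical (0.64% DMSO) at 28C until 120 hpf. Mortality and malformations are scored by brightfield, with non-mortality endpoints skipped for dead embryos.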

[10] = CEETOX_H295R_MTT_cell_viability: Viability Assessment in the CeeTox HT-H295R MTT Assay (AID 2283718; active = hit-call score of the fitted dose curve at least 0.9, where 1 is the maximum; inactive = score below 0.9)
In short: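 MTT reduction (0.5 mg/ml, 4 h at 37 C; absorbance at 570 and 650 nm) gave viability as background-corrected percent change versus controls. H295R cells had 48 h forskolin (10 uM) prestimulation, then 48 h chemical exposure at 0.1% DMSO.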

[11] = Tanguay_ZF_120hpf_TR_legacy: (Legacy) Oregon State University Tanguay Lab 120 Hour Post-fertilization zebrafish Assay for Touch Response (AID 2283667)
In short: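 5D WT embryos; static exposure to 120 hpf, 28C, sealed/dark; DMSO 0.64% v/v final. TR scored present/absent; dead embryos excluded. Pos ctrl 5uM trimethyltin chloride.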

[12] = CCTE_Padilla_ZF_144hpf_TERATOSCORE: (Legacy) CCTE's 144 Hour Post-fertilization zebrafish Assay Teratoscore, Padilla Lab (AID 2283679; active = hit-call score of the fitted dose curve at least 0.9, where 1 is the maximum; inactive = score below 0.9;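 for AC50: zebrafish embryos with chorions exposed by immersion from 6-8 hpf to 5 dpf with daily renewal; teratogenicity score from eye scoring of death hatching and malformations at 144 hpf; higher score means more developmental defects relative to DMSO baseline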)
In short: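 Larvae scored by eye at 144 hpf for death, hatching and malformations after a day in clean Hanks'. Before that, daily-renewed exposure at 80 uM (0.4% DMSO, 26C) from roughly 6-8 hpf through 5 dpf, 4 embryos per chemical.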

[13] = STM_H9_OrnithineISnorm_perc: Stemina devTOX quickPredict H9 human embryonic stem cell (hESC)-based Assay for Ornithine (ORN) Metabolite Biomarker, Normalized (AID 2283712; active = hit-call score of the fitted dose curve at least 0.9, where 1 is the maximum; inactive = score below 0.9;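 note: ornithine released into spent medium during last day measured by mass spectrometry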)
In short: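 Undifferentiated H9 hESCs exposed 72 h with daily media and compound renewal; final 24-h conditioned medium analysed by UPLC-HRMS. Ornithine peak area normalised to spiked C13 standard and to median 0.1% DMSO control; viability by CellTiter-Fluor.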

[14] = STM_H9_CystineISnorm_perc: Stemina devTOX quickPredict H9 human embryonic stem cell (hESC)-based Assay for Cystine (CYSS) Metabolite Biomarker, Normalized (AID 2283713; active = hit-call score of the fitted dose curve at least 0.9, where 1 is the maximum; inactive = score below 0.9)
In short: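 Undifferentiated H9 hESCs exposed 72 h, compound and media replaced every 24 h; final 24-h media analysed by UPLC-HRMS. Cystine normalized to C13 spike-in standard and median 0.1% DMSO control.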

[15] = STM_H9_OrnCyssISnorm_ratio: Stemina devTOX quickPredict H9 human embryonic stem cell (hESC)-based Assay for Ornithine (ORN):Cystine (CYSS) Ratio (AID 2283714)
In short: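 Steps: H9 hESCs in pluripotent state dosed 72h, medium plus compound renewed every 24h; conditioned medium from the final 24h deproteinized in 40% acetonitrile; ORN and CYSS quantified by UPLC-HRMS with C13 spike-ins; ratio relative to vehicle.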

[16] = read-out: kallikrein-3 (KLK3), KLK3 (gene 354); assay: LTEA_HepaRG_KLK3: Life Technologies and Expression Analysis (LTEA) Assay for kallikrein-3 (KLK3) using HepaRG (AID 2283652; active = hit-call score of the fitted dose curve at least 0.9, where 1 is the maximum; inactive = score below 0.9); details: mRNA level, 48 h; actives raise or lower the signal
In short: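 Differentiated human HepaRG cells in serum-free induction medium exposed 48 h in duplicate, eight-point half-log series from 100 uM in 0.5% DMSO. KLK3 mRNA by qRT-PCR, normalised to ACTB, GAPDH, POLR2A; bidirectional fit versus DMSO.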

[17] = read-out: solute carrier (SLC22A6), SLC22A6 (gene 9356); assay: LTEA_HepaRG_SLC22A6: Life Technologies and Expression Analysis (LTEA) Assay for solute carrier (SLC22A6) using HepaRG (AID 2283653; active = hit-call score of the fitted dose curve at least 0.9, where 1 is the maximum; inactive = score below 0.9); details: mRNA level, 48 h; actives raise or lower the signal
In short: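 HepaRG, human liver line; 48 h chemical exposure; 8-pt half-log series from 100 uM in 0.5% DMSO, duplicate wells. Readout: TaqMan qRT-PCR of SLC22A6 mRNA, housekeeping-normalised; bidirectional curve fit vs DMSO baseline.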

[18] = read-out: solute carrier (SLC10A1), SLC10A1 (gene 6554); assay: LTEA_HepaRG_SLC10A1: Life Technologies and Expression Analysis (LTEA) Assay for solute carrier (SLC10A1) using HepaRG (AID 2283657; active = hit-call score of the fitted dose curve at least 0.9, where 1 is the maximum; inactive = score below 0.9); details: mRNA level, 48 h; actives raise or lower the signal
In short: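 Transcript levels were measured by qRT-PCR after human HepaRG cells received test chemical for 48 hours, up to 100 uM in half-log dilutions. Values come from bidirectional concentration-response fitting relative to 0.5% DMSO vehicle.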

[19] = read-out: matrix metalloproteinase-1 (MMP1), MMP1 (gene 4312); assay: LTEA_HepaRG_MMP1: Life Technologies and Expression Analysis (LTEA) Assay for matrix metalloproteinase-1 (MMP1) using HepaRG (AID 2283658; active = hit-call score of the fitted dose curve at least 0.9, where 1 is the maximum; inactive = score below 0.9); details: mRNA level, 48 h; actives raise or lower the signal
In short: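 MMP1 transcript read by TaqMan qRT-PCR (Fluidigm array) after 48 h chemical exposure of HepaRG cells in serum-free induction medium. Eight-point half-log series, top 100 uM, 0.5% DMSO vehicle. Bidirectional curve fit against DMSO baseline.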

[20] = read-out: Cytochrome P450 (CYP24A1_1), CYP24A1 (gene 1591); assay: LTEA_HepaRG_CYP24A1_1: Life Technologies and Expression Analysis (LTEA) Assay for Cytochrome P450 (CYP24A1_1) using HepaRG (AID 2283671; active = hit-call score of the fitted dose curve at least 0.9, where 1 is the maximum; inactive = score below 0.9); details: mRNA level, 48 h; actives raise or lower the signal
In short: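 In this test, gene induction or suppression of CYP24A1 in human HepaRG liver cells is measured by qRT-PCR after 48 h chemical treatment (eight concentrations, maximum 100 uM). Values are fitted bidirectionally relative to DMSO.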

Measured: AC50

O=C(NC(=O)c1c(F)cccc1F)Nc1ccc(Cl)cc1
inactive: [2]
active: [1] 25.4 µM

O=C(N[C@H]1CN2CCC1CC2)c1ccc2c(c1)OCCO2
inactive: [3] | [4] | [5] | [6] | [7] | [8] | [9]

CCOP(=S)(OCC)SCS(=O)(=O)C(C)(C)C
active: [1] 43.8 µM
inactive: [2]

O=C1c2ccccc2C(=O)C1C(=O)C(c1ccccc1)c1ccc(Cl)cc1 (configuration not stated)
active: [1] 32.4 µM | [2] 36.4 µM

Clc1cccc(Cl)c1
inactive: [3] | [6] | [7] | [8] | [9]

Nc1ccc(N)cc1
active: [1] 5.63 µM | [2] 32 µM

CC(C)(C)c1ccccc1O
inactive: [3] | [4] | [5] | [6] | [7] | [8] | [1] | [10] | [9]
active: [2] 55.4 µM

CN(C)C(=S)S
inactive: [3] | [5] | [6] | [7] | [8] | [11] | [10]
active: [1] 30.8 µM | [2] 8.68 µM | [12] 12.4 µM | [13] 66.3 µM | [14] 75.9 µM | [15] 71.7 µM | [9] 0.00103 µM

N#CCC#N
inactive: [2]
active: [1] 7.66 µM

O=C(CBr)c1ccc(O)cc1
inactive: [2]
active: [1] 6.82 µM and 5.72 µM

Clc1cccc(Cl)c1Cl
inactive: [3] | [4] | [5] | [6] | [7] | [8] | [11]
active: [9] 0.00446 µM

COc1ccccc1N
active: [1] 0.39 µM
inactive: [3] | [5] | [6] | [7] | [2] | [11] | [9]

CCCCCCCCCCCCc1cccc(S(=O)(=O)O)c1
inactive: [3] | [6] | [7] | [8] | [11] | [9]
active: [1] 39.4 µM | [2] 30.4 µM | [12] 53 µM

CC(C)O.CC(C)O.OCCN(CCO)CCO.OCCN(CCO)CCO.[Ti]
inactive: [5] | [6] | [7] | [11] | [12] | [13] | [9]
active: [14] 74.1 µM | [15] 72.4 µM

OCCN(CCO)CCO
inactive: [3] | [4] | [5] | [6] | [7] | [8] | [14] | [15] | [9]
active: [13] 0.0236 µM

CCCCCCCCCCCCOS(=O)(=O)O
active: [1] 28 µM and 48.7 µM | [2] 31.9 µM and 92.3 µM

O=C(CCl)Nc1ccccc1
active: [1] 16 µM

Oc1cc(Cl)c(Cl)cc1Cl
inactive: [3] | [4] | [5] | [6] | [7] | [8] | [11]
active: [12] 5.5 µM | [9] 32.1 µM

O=c1[nH]c(=O)n(Cl)c(=O)n1Cl
inactive: [1] | [2]

O=C(O)C1(c2ccc3c(c2)OC[C@H](Cc2ccc(-c4ccccc4)cc2)[C@H]3O)CCCC1
inactive: [5] | [6] | [7] | [8] | [11] | [9]
active: [1] 33.4 µM | [2] 13.3 µM | [12] 13.5 µM

CN(N=O)C(N)=O
active: [1] 58.9 µM
inactive: [2]

O=S1(=O)OC(c2cc(Br)c(O)c(Br)c2)(c2cc(Br)c(O)c(Br)c2)c2ccccc21
active: [1] 25.9 µM | [2] 11.1 µM

CCOc1ccc(N)cc1
active: [1] 1.75 µM | [2] 28.4 µM

N#Cc1cccnc1
inactive: [3] | [4] | [5] | [6] | [7] | [11] | [9]

N#CS
inactive: [2] | [13] | [14]
active: [1] 10.6 µM and 8.87 µM

Oc1c(Cl)cc(Cl)cc1Cl
active: [12] 3.97 µM | [9] 19.1 µM
inactive: [3] | [4] | [5] | [6] | [7] | [8] | [11]

Cc1cc(C)cc(C)c1
inactive: [3] | [4] | [5] | [6] | [16] | [17] | [7] | [8] | [18] | [19] | [11] | [20] | [10] | [9]

Nc1ncn[nH]1
inactive: [13] | [14]
